Source: PubChem (National Center for Advancing Translational Sciences (NCATS))
Rows were chosen to be rich in hits. Some 8% of all compounds tested hit in one or more screens of this group.
KB-V1 MDR tox = kills drug-selected multidrug resistant KB-V1 cells; AID 1347076; KB-V1 MDR cells viability, CellTiter-Glo, 72 h; Potency, µM (titrated, usually from 46.1 µM), usual class: cytotoxic; 400,000 compounds, 3.4% hits; also: % is scaled to controls: 0 for no effect and ±100 for the full control effect; nearly all actives have a fitted effect of over 60% in size
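In this primary screen, KB-V1 cells overexpressing P-gp are incubated with library compounds (lowest to highest concentration) for 72 h at 37 degrees C before a luminescent ATP viability read.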
SW480 rerep = inducers of DNA re-replication in SW480 colon cancer cells | SW480 DNA re-replication, Hoechst DNA content imaging, 48 h | Potency, µM (doses to about 46.1 µM), without a hit: at the top dose re-replication activation, usual class: activators | 340,000 compounds, 1.8% hits | AID 624297; also: % of control where 0% means no effect; nearly all actives have a fitted effect of over 55% in size
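SW480 cells exposed to compounds for 48 hr at 37 C, 5% CO2, then Hoechst-stained 40 min. Nuclear DNA content imaged by fluorescence scanning (405 nm excitation, 500-530 nm emission); re-replication scored as increased high-intensity nuclei.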
KB-3-1 cytotox = KB-3-1 parental cell cytotoxicity; KB-3-1 viability, CellTiter-Glo ATP luminescence, 72 h; 400,000 compounds, 1.4% hits; Potency, µM (highest dose often 46.1 µM), most hits filed as cytotoxic; also: % is scaled to controls: 0 for no effect and ±100 for the full control effect; nearly all actives have a fitted effect of over 60% in size
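Cytotoxicity in the drug-sensitive parental line KB-3-1 was scored as loss of CellTiter-Glo luminescence following 72 h incubation with compound. Values come from curve fitting of normalized concentration-response data.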
MCF10A rereplic = DNA re-replication induction in MCF 10a cells. MCF 10A DNA re-replication, Hoechst nuclear intensity, 48 h. Potency, µM (doses to about 46.1 µM), without a hit: at the top dose activity, positive = re-replication, most hits filed as activators. 350,000 compounds, 2.9% hits. AID 624296; also: % of control where 0% means no effect; nearly all actives have a fitted effect of over 50% in size
HT1080NT lethal = kills 2HG-producing HT-1080-NT fibrosarcoma cells | 360,000 compounds, 1.6% hits | HT-1080-NT fibrosarcoma viability, CellTiter-Glo ATP luminescence, 48 h | Potency, µM (doses to about 46.1 µM), for inactives: top-dose activity, negative = less viability, actives largely listed as cytotoxic;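 also: NT is the 2HG producing partner of a matched IDH1 knockdown line; 0% = DMSO-treated cells and -100% = media-only wells without cells; nearly all actives have a fitted effect of over 55% in size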
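A 48-hour cytotoxicity screen used HT-1080-NT cells plated 2 hours before compound delivery. ATP-based CellTiter-Glo luminescence measured viability, normalized to DMSO and no-cell controls.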
HT1080 IDH1KD tx = kills HT-1080 cells with IDH1 knockdown; HT-1080 IDH1 knockdown viability, ATP luminescence, 48 h; Potency, µM (doses to about 46.1 µM), inactives show at the highest dose activity, negative = toxicity, usual class: cytotoxic; 360,000 compounds, 2% hits;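 also: 0% = DMSO wells and -100% = cell-free medium wells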
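HT-1080-IDH1KD cells (IDH1 knocked down), 750/well in RPMI with 5% FBS, treated with compound 48 h at 37 degrees C. Viability by CellTiter-Glo luminescence, normalised to DMSO and no-cell wells; concentration-response curves classed.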
An asterisk follows results filed as active; i = inactive; ? = inconclusive; nt = no result shown; ! = repeats disagree; [ ] = remark or other dose. Calls follow the shape of the dose curve; as a rule, active = well fitted curve in the direction sought with a large enough effect; inconclusive = small, poorly fitted or top-dose-only effect, or another doubt; inactive = no such curve, though single readings can be large; an effect the other way counts as inactive or inconclusive. Potency is read from the fitted curve at half-maximal effect.

SMILES | KB-V1 MDR tox | SW480 rerep | KB-3-1 cytotox | MCF10A rereplic | HT1080NT lethal | HT1080 IDH1KD tx
CC(=O)N1CCC(N(CCN2CCOCC2)C(=S)Nc2cccc(C)c2C)CC1 | i | -3% | i | 1% | 5% | 11%
Cn1c(N2CCN(c3ccccn3)CC2)nc2c1c(=O)n(Cc1ccc(Cl)cc1)c(=O)n2C | ? | 8% | i | -4% | 7% | 6%
O=C(CCCCl)Oc1ccc2cc(-c3ccc4ccccc4n3)c(=O)oc2c1 | i | 2.1µM* | i | 6.5µM* | 6% | 19%
N#C/C(=C\c1cccc(Br)c1)C(=O)N1CCCCC1 | ? | ? | ? | 23µM* | 23µM* | 16µM*
CS(=O)(=O)N1CCN(c2ccccc2NC(=O)c2cccs2)CC1 | i | 3% | i | -3% | -2% | -3%
CCCOc1ccc(F)cc1-c1cc(C(=O)Nc2ccc(C)c(NS(C)(=O)=O)c2)[nH]n1 | 23µM* | nt | ? | nt | ? | ?
CC1(C(=O)Nc2ccc3c(c2)OCO3)CCN1Cc1cccc2c1OCO2 (configuration not stated) | ? | nt | ? | nt | -19% | -7%
CCOC(=O)CN1C(=O)C(Sc2n[nH]c(-c3cccc(C)c3)n2)CCc2ccccc21 (configuration not stated) | 21µM* | -1% | i | -3% | ? | ?
Cc1ccc(Sc2ccc([N+](=O)[O-])cc2[N+](=O)[O-])nc1 | i | ? | ? | ? | 16µM* | 23µM*
Cc1nc(NCCO)c2nnn(Cc3ccccc3F)c2n1 | i | -2% | i | 4% | -2% | -8%
CCOc1ccc(N(CCC#N)S(=O)(=O)c2ccc(OC)cc2)cc1 | 21µM* | ? | ? | ? | ? | ?
CCCCn1c(=O)c2c(O)cc(=O)oc2c2ccccc21 | 4.6µM* | -10% | i | -5% | 1% | 7%
CCCCNC(=O)C[C@@H]1C[C@@]2(C(=O)OC)CC(C)(C)CC=C2N(CCc2ccc(OC)c(OC)c2)C1=O | ? | nt | i | nt | 1% | 4%
CCOc1ccc(OCc2cccc(C(=O)O)c2)cc1 | i | -5% | i | 4% | 7.9µM* | 7.9µM*
CCS(=O)(=O)N(CC(=O)Nc1cccc2ccccc12)c1ccc(OC)cc1 | 13µM* | -1% | i | 4% | 2% | 3%
CN(C)S(=O)(=O)N1CCN(S(=O)(=O)c2ccc(F)cc2)CC1 | i | 9% | i | 4% | -3% | 6%
O=c1oc2ccccc2c(N2CCN(c3ccc(F)cc3)CC2)c1CN1CCCC1 | i | nt | i | nt | nt | nt
O=C(Nc1cccc(Cl)c1)C1=Cc2cc(Cl)ccc2OC1 | i | 8% | i | 13µM* | ? | ?
CCCCNC(=O)CNC(=O)c1nn(-c2ccc(OC)cc2OC)c(=O)c2ccccc12 | i | -23% | i | -4% | 1% | 4%
CCC(c1ccc(O)c(O)c1)C(CC)c1ccc(O)c(O)c1 (configuration not stated) | i | 10µM* | i | -13% | 23µM* | 21µM*
C(=N\Nc1nc2ccccc2[nH]1)/c1ccccn1 | i | ? | i | -2% | ? | 18µM*
Cn1c(CSCc2ccc(Cl)cc2)n[nH]c1=S | i | 1% | i | 10% | 2% | 1%
CCc1cc(-c2nnn(CCC3COCCO3)c2CC)cc(CC)c1-c1cn(Cc2ccc3ccccc3c2)nn1 (configuration not stated) | 5.8µM* | nt | ? | nt | -1% | -21%
c1ccc2c(c1)OCC(CNc1ncnc3sccc13)O2 (configuration not stated) | ? | 0% | 1.6µM* | 15% | 0.73µM* | 1.2µM*
Cc1nc2ccccc2n1Cc1ccc(Cl)cc1 | 7.3µM* | ? | ? | ? | ? | ?
SMILES | KB-V1 MDR tox | SW480 rerep | KB-3-1 cytotox | MCF10A rereplic | HT1080NT lethal | HT1080 IDH1KD tx
Cn1c(CN2CCOCC2)nc2cc(NC(=O)c3ccc(F)cc3)ccc21 | 16µM* | -27% | i | 12% | -10% | 0%
COC(=O)c1cccc(NC(=O)CCc2cc(OC)c(OC)c(OC)c2)c1 | i | -45% | i | 10% | 4% | 1%
Cc1noc(NS(=O)(=O)c2ccc(N/C=C\C(=O)c3ccc4c(c3)OCO4)cc2)c1C | i | 7% | i | 5.8µM* | -2% | 10µM*
COc1cc(-c2cc(-c3nnco3)c3ccccc3n2)cc(OC)c1OC | ? | -8% | i | 6% | -16% | -17%
CCOc1ccc(NC(=O)c2cc3cc4ccc(OC)cc4nc3o2)cc1 | i | ? | i | 12µM* | 16% | 5%
COC(=O)C1CCN(c2ccc([N+](=O)[O-])cc2[N+](=O)[O-])CC1 | 16µM* | -89% | i | -7% | -1% | 6%
Fc1ccc(Cn2nnc(-c3ccc(Cl)cc3)n2)cc1 | i | -2% | i | -1% | 26% | 24%
O=C(CN1CCN(C(=O)c2ccco2)CC1)N1CCc2[nH]c3ccccc3c2C1 | i | -1% | i | 7% | 30% | 10%
CC(=O)Nc1ccc(Br)c2ccccc12 | i | -13% | i | 4% | -4% | -5%
CCOC(=O)c1cnc(SCC(=O)c2ccc3c(c2)OCCO3)nc1N | i | 4% | i | -5% | 0% | 3%[9.24 µM]
O=C(O)CC(Cc1ccccc1)c1ccc2c(c1)OCO2 (configuration not stated) | ? | -8% | ? | 17% | -10% | -13%
CCc1ccc(-c2cc(C)no2)cc1S(=O)(=O)NCc1ccc(OC)cc1 | 3.7µM* | nt | 3.3µM* | nt | nt | nt
COCCCN(C(C)=O)c1nc(-c2ccc(OC)cc2)cs1 | 7.3µM* | ? | 12µM* | ? | -29% | -22%
